# Bioassay records from PubChem BioAssay.
# Only some compounds are listed: those with a hit (about 6.9% of all), similar ones and a draw of the others.
# IL1B secr inh – inflammasome signaling inhibition, IL-1 beta readout | THP-1 LPS/ATP IL-1B secretion, AlphaLISA, 16 h; stronger effect = lower value | AID 743279 | activity change, % at 57.5 µM | hit rate 4.7% among 360,000; in the data active = activity change below about -50%; inconclusive = mostly about -30% to -49%; also: % is scaled to controls: 0 for no effect and ±100 for the full control effect
#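 Secreted IL-1B measured by AlphaLISA bead assay after 16 h compound exposure of THP-1 cells; compounds (final up to 57.5 uM) added 1 h before LPS (250 ng/mL) and ATP (1.25 mM) stimulation; lower signal means less secretion.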
# MCF10A rereplic – induces DNA re-replication in MCF 10a normal breast cells | MCF 10A DNA re-replication, Hoechst nuclear intensity, 48 h | hit rate 2.9% among 350,000 | Potency, µM (top dose mostly 46.1 µM), for the others: at the top dose activity, positive = re-replication, hits mostly activators; also: potency is read from the fitted curve at half-maximal effect; % of control where 0% means no effect; nearly all actives have a fitted effect of over 50% in size
# Vif-APOBEC3G blk – inhibitors of Vif-APOBEC3G interaction. hit rate 0.076% among 410,000. AID 602310. Q9HC16. Potency, µM (doses to about 46.1 µM), inactives show top-dose activity, negative = active, actives largely listed as inhibitors. HeLa A3G-eYFP + Vif (tagged APOBEC3G with the HIV-1 protein that degrades it), YFP fluorescence, overnight; also: potency is read from the fitted curve at half-maximal effect; % is scaled to controls: 0 for no effect and ±100 for the full control effect; nearly all actives have a fitted effect of over 60% in size
# Target sequence (Q9HC16 whole entry, looked up): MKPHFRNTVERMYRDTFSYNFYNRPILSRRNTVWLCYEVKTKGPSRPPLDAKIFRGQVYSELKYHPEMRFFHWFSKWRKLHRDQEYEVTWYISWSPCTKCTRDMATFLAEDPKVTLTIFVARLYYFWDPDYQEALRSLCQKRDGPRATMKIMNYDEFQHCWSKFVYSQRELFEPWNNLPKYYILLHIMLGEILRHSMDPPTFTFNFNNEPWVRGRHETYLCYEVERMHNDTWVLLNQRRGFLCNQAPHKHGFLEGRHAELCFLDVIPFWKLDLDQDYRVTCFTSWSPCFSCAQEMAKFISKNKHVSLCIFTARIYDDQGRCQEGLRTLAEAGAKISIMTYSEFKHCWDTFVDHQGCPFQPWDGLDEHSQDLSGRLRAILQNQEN
#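 HeLa cells stably expressing Vif and C-terminally eYFP-tagged A3G, seeded overnight at 37 deg C, then exposed to compound by pintool overnight at 37 deg C. Rise in yellow fluorescence (Ex 488/Em 500-530, Acumen) marks blocked Vif-driven A3G degradation.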
# Vif-APOBEC3F blk – inhibitors of Vif-A3F interaction; HeLa A3F-eYFP + Vif (tagged APOBEC3F with the HIV-1 protein that degrades it), YFP fluorescence increase; Potency, µM (doses to about 46.1 µM), for the others: top-dose activity, negative = active; hit rate 0.2% among 390,000; AID 602313; also: potency is read from the fitted curve at half-maximal effect; % of control where 0% means no effect; nearly all actives have a fitted effect of over 65% in size
#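 Fluorescence increase (Ex 488/Em 500-530) after overnight compound treatment at 37 deg C flags inhibition of Vif-driven A3F-eYFP loss in stable HeLa A3F-eYFP/Vif cells seeded overnight beforehand.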
# SW480 rerep – DNA re-replication induction in SW480 cells. SW480 DNA re-replication, Hoechst DNA content imaging, 48 h. hit rate 1.8% among 340,000. Potency, µM (doses to about 46.1 µM), for the others: at the highest dose re-replication activation, hits mostly activators; also: potency is read from the fitted curve at half-maximal effect; % of control where 0% means no effect; nearly all actives have a fitted effect of over 55% in size
#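 Quantitative HTS format with DMSO vehicle controls; 48 hr drug incubation at 37 C, then 40 min Hoechst staining and scanning imager measurement at 405 nm excitation.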
# Giardia killer – Giardia lamblia killing; Giardia lamblia trophozoite viability; activity change, % at 7.66 µM, hits read low; hit rate 0.15% among 340,000; in the data active = activity change below about -80%; inconclusive = between about -30% and that limit;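 also: parasites exposed to compound for two days anaerobically before the ATP read; % is scaled to controls: 0 for no effect and ±100 for the full control effect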
#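 Each well holds 100 Giardia trophozoites and compound. After two days (48 hrs) at 37 deg C in anaerobic conditions, ATP is quantified by luminescence.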
# The depositor's hits bear a star; ? = inconclusive; · = no result given. Unless noted, calls follow the shape of the dose curve; as a rule, active = well fitted curve in the direction sought with a large enough effect; inconclusive = small, poorly fitted or top-dose-only effect, or another doubt; inactive = no such curve, though single readings can be large; an effect the other way counts as inactive or inconclusive.
SMILES,IL1B secr inh,MCF10A rereplic,Vif-APOBEC3G blk,Vif-APOBEC3F blk,SW480 rerep,Giardia killer
COc1ccc(N2CCN(C(=O)c3cccc(F)c3)CC2)c([N+](=O)[O-])c1,-52.5*,8.8%,2.4%,-6.7%,0.2%,-12.5
COCCN(CCOC)C(=O)c1cc2c(=O)n3ccccc3nc2n1C,·,·,2.8%,-1.0%,·,·
COc1cccc(NC(=O)Cn2c(=O)n(Cc3ccc(C(=O)NCc4ccc(C)cc4)cc3)c(=O)c3ccccc32)c1,·,·,-0.2%,0.3%,·,·
O=C(c1cccs1)c1cn(CCOc2ccccc2Cl)c2ccccc12,·,·,-2.5%,-7.0%,·,·
COc1ccc(-c2ccccc2C2C3C=CCCC3(C)C(=O)N2Cc2ccccc2)cc1 (centres undefined),·,·,-7.5%,·,·,11.5
COc1ccc(NC(=O)CN(C)C(=O)c2cccc(S(=O)(=O)N3CCN(Cc4ccccc4)CC3)c2)cc1,-16.6,1.9%,3.2%,-9.7%,2.1%,-25.0
O=C(c1ccccc1)N1N=C(c2ccc(F)cc2)CC1c1ccc(F)cc1 (centres undefined),15.6,12.4%,1.0%,-16.1%,5.8%,-5.5
COc1ccccc1CNC(=O)CCCc1nnc2n(CC(C)C)c(=O)c3sccc3n12,·,·,-3.0%,1.2%,·,·
CCN1CCN(S(=O)(=O)c2ccc(S(=O)(=O)N(CC)Cc3ccccc3)cc2)CC1,-10.9,1.84µM*,-0.1%,-1.3%,11.6µM*,7.4
COc1cc(C(=O)OCC(=O)NCc2ccco2)cc(OC)c1OC,-66.9*,-2.5%,-0.7%,-16.9%,-0.9%,16.6
Cc1nc2sc(C(=O)O)c(N)c2c2c1COC(C)(C)C2,27.2,4.4%,0.8%,-6.6%,-3.5%,-7.9
Cc1ccc(S(=O)(=O)Nc2cc(Cl)c3oc4c(c3c2)C(=O)CC(C)(C)C4)cc1,·,·,3.1%,-25.1%,·,·
CN1CCN(c2ccc([N+](=O)[O-])cc2C(=O)c2ccc(Cl)cc2)CC1,8.9,11.6µM*,?,-17.0%,8.2µM*,-17.2
CC(=O)Nc1ccc(-c2ccnc3c2CC(C(=O)Nc2ccc4c(c2)OCO4)O3)cc1 (centres undefined),-24.4,·,?,·,·,·
CCOC(=O)C(C)NC(=O)c1cc2c(=O)[nH]c3ccc(C)cc3c2s1 (centres undefined),·,·,-5.9%,-4.6%,·,·
O=C1C=C(Nc2cccc3cccnc23)c2ccccc2C1=O,-77.7*,3.66µM*,?,7.6%,7.31µM*,8.0
CC(=O)N1CCC2(CC1)CC(=O)c1cc(OCC(=O)N3CCOCC3)ccc1O2,-3.9,7.3%,1.3%,-1.1%,20.6µM*,5.8
CCCCCCCCNC(=O)c1cnsn1,0.9,-1.4%,0.1%,12.2%,0.517µM*,2.8
O=C(Nc1ccccc1)C1Cc2c(-c3cccc(F)c3)ccnc2O1 (centres undefined),-62.7*,·,-3.6%,·,·,·
Cc1ccc(NC(=O)c2cc3c(=O)n(Cc4cccnc4)ccc3nc2C)cc1F,·,·,0.0%,2.9%,·,·
COc1ccc(-n2nc(C#N)c(Cl)cc2=O)cc1,-105.8*,0.731µM*,?,22.4%,?,13.5
CC(C)C1C(=O)N(Cc2cn(CCC3OCCCO3)nn2)CCS(=O)(=O)N1Cc1ccc(-c2ccc(Cl)c(Cl)c2)cc1 (centres undefined),-80.2*,·,-15.0%,-12.7%,·,·
CCn1c(SCC(=O)OC(C)C)nnc1-c1ccccc1,-63.9*,3.4%,0.1%,10.3%,-134.2%,-15.8
Cc1noc(-c2ccc(Cl)cc2)c1C(=O)O/N=C(\N)c1ccc(C(C)(C)C)cc1,-66.0*,?,0.1%,8.7%,-2.0%,-24.0
CCOC(=O)N1CCc2c(sc3c2c(=O)n(-c2ccc(Cl)cc2)c(=O)n3CC(C)C)C1,·,·,-4.7%,-10.7%,·,·
SMILES,IL1B secr inh,MCF10A rereplic,Vif-APOBEC3G blk,Vif-APOBEC3F blk,SW480 rerep,Giardia killer
O=c1oc2c(CN3CCN(CCO)CC3)c(O)ccc2cc1-c1ccccn1,96.9,8.2µM*,-3.5%,-20.8%,6.51µM*,9.2
CCOc1ccccc1CNC(=O)c1sc2ncccc2c1-n1cccc1,·,·,0.0%,3.5%,·,·
Cc1ccc(C(=O)Nc2ccc(C)c(S(=O)(=O)Nc3ccccc3Cl)c2)s1,-62.0*,?,1.4%,5.2%,16.3%,19.5
CCC(O)CNC(=O)NC(=C(Cl)Cl)c1ccc(C)c(F)c1 (centres undefined),-72.7*,?,-25.6%,-10.2%,?,-0.2
CCc1cccc(NC(=O)CSc2ncc3c(n2)-c2ccc(Cl)cc2N(Cc2ccccc2)S3(=O)=O)c1,·,·,2.0%,2.7%,·,·
CCc1c(C)c2ccc3c(c2oc1=O)CN(Cc1ccccc1)CO3,·,·,0.1%,2.0%,·,·
Cc1ccc(NC(=O)CCc2c[nH]c3ccccc23)nc1,31.3,?,?,1.4%,3.26µM*,-3.5
CCOC(=O)c1c(SCCN2CCCC2)n(-c2ccccc2)c(=S)n(-c2ccccc2)c1=O,-111.5*,4.61µM*,-7.0%,-3.8%,6.51µM*,-0.1
CC(=O)C1(O)CCC2C3CC(C)C4=CC(=O)C=CC4(C)C3(F)C(O)CC21C (centres undefined),-53.7*,23.9%,2.1%,11.6%,8.1%,6.9
COc1cc2c(cc1OC)C(c1ccc(Br)cc1)NC(=O)C2 (centres undefined),-71.0*,-5.6%,0.3%,1.7%,-9.9%,-1.9
CN(C)CCCN(C(=O)c1ccc(C(=O)c2ccccc2)cc1)c1nc2ccc(F)cc2s1,-26.7,-11.2%,-17.6%,4.5%,-1.3%,-16.8
CCOc1ccc(OCC)c(NC(=O)c2nnn(CC(=O)Nc3cc(C)cc(C)c3)c2N)c1,-13.8,18.4µM*,?,?,?,0.1
Cc1nn(C(C)C(=O)Nc2cccc(F)c2)c(=O)c2c1sc1ccccc12 (centres undefined),·,·,2.8%,-1.0%,·,·
COc1ccc(-c2nnc(SCC(=O)Nc3cccc(C(F)(F)F)c3)nc2-c2ccc(OC)cc2)cc1,·,·,-2.2%,0.2%,·,·
CCc1ccc(NC(=O)Nc2ccccc2OCc2cc(=O)n3ccccc3n2)cc1,·,·,0.6%,-13.7%,·,·
CC(=O)OCC(=O)[C@@]1(O)CC[C@H]2[C@@H]3CCC4=CC(=O)C=C[C@]4(C)[C@@]3(F)[C@@H](O)C[C@@]21C,-55.6*,-1.0%,4.0%,2.4%,-72.0%,-6.9
Cc1ccc(CNC(=O)CCc2c(C)nc3c4c(C)cc(C)nc4nn3c2C)cc1,·,·,-3.1%,-5.6%,·,·
Cc1ccc(NC(=O)C(OC(=O)c2ccccc2Cl)c2ccccc2)cc1Cl (centres undefined),?,7.4%,0.5%,-2.1%,4.3%,18.8
